Data on 18 molecules can be found in PubChem BioAssay (NCATS).

Results filed as inconclusive are left out. Entries that show only a call come without a potency. Calls of active or inactive are those of the source. The call rests on the fitted dose curve; in most records, active means well fitted inhibition curve with a large enough effect; inconclusive means small, poorly fitted or top-dose-only effect; inactive means flat fitted curve, though single readings scatter.

This assay deals with Calcium and integrin-binding protein 1 (Homo sapiens) (UniProt Q99828). The experiment in a line: Primary qHTS for Identification of Calcium Integrin Binding Protein 1 (CIB1) Competitor (AID 1508620).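 Further: GST tagged CIB1 binding a fluorescein labelled alphaIIb integrin peptide tracer; top concentration of the series differs between compounds.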 The conditions noted are these: CIB1-GST / FITC-alphaIIb peptide fluorescence polarization; series mostly up to 57.7 µM. The gist of the method: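 Fluorescence polarization competition: CIB1-GST (1 uM final) preincubated with compound 15 min at room temperature, then FITC-labeled alphaIIb peptide (100 nM final) added for another 15 min. Polarization read at Ex 480/Em 540.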
Sequence of Calcium and integrin-binding protein 1 (Homo sapiens) (Q99828 whole entry, looked up): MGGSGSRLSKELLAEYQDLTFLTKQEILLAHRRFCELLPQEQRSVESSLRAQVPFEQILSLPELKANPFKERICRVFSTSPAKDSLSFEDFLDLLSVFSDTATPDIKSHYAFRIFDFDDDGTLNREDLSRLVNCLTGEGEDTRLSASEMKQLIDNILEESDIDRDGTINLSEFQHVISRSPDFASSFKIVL
In general terms: Quantitative high-throughput screening tests each substance at several concentrations.
As for `CC12CC(O)C(O)C=C1c1cc(O)cc(O)c1C(=O)O2` (stereo not drawn), the Potency entry is “inactive”.
Then `COC(=O)C1(O)C(OC(C)=O)CCC2C3(CC(c4ccoc4)OC3=O)C(C)=CCC21C(=O)OC` (stereo not drawn), with “inactive”; and `CC1(C)C=Cc2c(ccc3c2N=C2C(C)(C)[C@@H]4C[C@]56CCCN5C(=O)[C@@]4(C[C@]23O)NC6=O)O1`, with “inactive”; and `C=C1[C@@H]2CC[C@@]3(C)[C@H](c4ccoc4)OC(=O)C[C@]13O[C@H]1CC(=O)C(C)(C)[C@H](C(O)C(=O)OC)[C@]12C` (stereo partly drawn), with “inactive”.
`COc1cc2c(c(OC)c1O)C(c1ccc(O)cc1)C1C(=O)OC3C(COC(=O)C1=C2)OC(CO)(OC1OC(COC(=O)/C=C/c2ccc(OC4OC(C)C(O)C(O)C4O)cc2)C(O)C(O)C1O)C3O` (stereo not drawn): the Potency result was “inactive”.
On to `OC[C@@]1(O)CO[C@@H](OC[C@H]2O[C@@H](Oc3ccccc3)[C@H](O)[C@@H](O)[C@@H]2O)[C@@H]1O`, for which the Potency result was “inactive”.
As to `CC1C2=CC(=O)OC2(O)CC2C1C(OC(=O)c1ccccc1)C(OC(=O)c1ccccc1)C1(O)C2(C)CCC(O)C1(C)C(=O)O` (stereo not drawn), the Potency result is “inactive”.
Regarding `Nc1ccc(-n2nc(C(F)(F)F)cc2C(F)(F)F)cc1`, the Potency result is “inactive”.
`CC1=CC(=O)CC(C)(C)C1CO[C@@H]1O[C@H](CO)[C@@H](O)[C@H](O)[C@H]1O` (stereo partly drawn): the Potency entry is “inactive”.
For the molecule `O=C(Cc1ccc(Cl)cc1)Nc1cnccc1C(=O)O`, the Potency entry was “inactive”.
On to `O=C(OCC1OC(Oc2ccc(O)cc2COC(=O)C2(O)C(O)CCC(=O)C2OC(=O)C2C=CCC2)C(OC(=O)C2C=CCC2)C(O)C1O)C1C=CCC1` (stereo not drawn), for which the Potency result is “inactive”.
Regarding `C/C=C(/C)C(=O)OC1C2OC2C2(CO2)C2C3OC(=O)C(C)C3CCC12C` (stereo not drawn), the Potency entry was “inactive”.
Take `COc1cc(/C=C/C(=O)O[C@@H]2C[C@@](O)(C(=O)O)C[C@@H](O)[C@@H]2O)ccc1O`: the Potency entry was “inactive”.
As to `C=C1[C@H](OC(C)=O)[C@H]2[C@@H](OC(=O)c3ccccc3)[C@@H](C)C[C@]2(O)[C@@H](OC(C)=O)[C@H](C)/C=C/C(C)(C)C(=O)[C@H](OC(C)=O)[C@H]1OC(C)=O`, the Potency result was “inactive”.
With `CC(O)C1CCC2C3CCC4CC(OC5OC(C(=O)O)C(O)C(O)C5O)CCC4(C)C3CCC12C` (stereo not drawn), the Potency entry was “inactive”.
On to `C[C@H]1[C@H](C)CC[C@]2(C(=O)OC3OC(CO)C(O)C(O)C3O)CC[C@]3(C(=O)O)C(=CCC4[C@@]5(C)CC[C@H](O[C@@H]6O[C@@H](C)[C@H](OC7OC(CO)C(O)C(O)C7O)[C@@H](O)[C@H]6O)C(C)(C)C5CC[C@]43C)[C@H]12` (stereo partly drawn), for which the Potency result is “inactive”.
In the case of `CC(NC(=O)CC(=O)O)C(=O)Nc1ccccc1C(N)=O` (stereo not drawn), the Potency result is “inactive”.
Take `CC1=C2C3OC(=O)C(C)C3(O)CCC2(C)CCC1` (stereo not drawn): the Potency entry was “inactive”.
